A short description of experiment [1]: small molecules captured by biotinylated probe aFSTL3 – biochemical, small-molecule microarray, fluorescence 635/667, stem cell growth factor project, primary screen (AID 1064).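 Also: measures binding of the biotinylated anti-FSTL3 antibody to printed compounds.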 The note with it: higher = more signal.
A short description of experiment [2]: binders from COS7 lysate, DM2A8 probe, primary screen, torsin A project, cell lysate, small-molecule microarray, fluorescence 635/667 (AID 1065). Particulars: higher = more signal, COS7 lysate expressing mutant human TOR1A.
Experiment [3] in a line: small molecules captured by biotinylated probe aFGF2 – biochemical, small-molecule microarray, fluorescence 635/667, stem cell growth factor project, primary screen (AID 1067).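 Also: measures binding of biotinylated aFGF2 protein to printed compounds on slides; z-score merges feature fluorescence and signal-to-noise across triplicate slides.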 Particulars: higher = more signal.
A short description of experiment [4]: small molecules captured by biotinylated probe aFGF10 – biochemical, small-molecule microarray, fluorescence 635/667, stem cell growth factor project, primary screen (AID 1071).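 Also: score merges 667 nm spot intensity and signal to noise from triplicate slides.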 The note with it: higher = more signal.
The target in experiment [5] is Neurogenic locus notch homolog protein 2 (Homo sapiens) (UniProt Q04721). As to the kind of experiment: small molecules binding Notch2 protein – biochemical, small-molecule microarray, 635 nm fluorescence, stem cell growth factors, primary screen (AID 1073). Particulars: higher = more signal.
Sequence of Neurogenic locus notch homolog protein 2 (Homo sapiens) (Q04721 whole entry, looked up, canonical isoform): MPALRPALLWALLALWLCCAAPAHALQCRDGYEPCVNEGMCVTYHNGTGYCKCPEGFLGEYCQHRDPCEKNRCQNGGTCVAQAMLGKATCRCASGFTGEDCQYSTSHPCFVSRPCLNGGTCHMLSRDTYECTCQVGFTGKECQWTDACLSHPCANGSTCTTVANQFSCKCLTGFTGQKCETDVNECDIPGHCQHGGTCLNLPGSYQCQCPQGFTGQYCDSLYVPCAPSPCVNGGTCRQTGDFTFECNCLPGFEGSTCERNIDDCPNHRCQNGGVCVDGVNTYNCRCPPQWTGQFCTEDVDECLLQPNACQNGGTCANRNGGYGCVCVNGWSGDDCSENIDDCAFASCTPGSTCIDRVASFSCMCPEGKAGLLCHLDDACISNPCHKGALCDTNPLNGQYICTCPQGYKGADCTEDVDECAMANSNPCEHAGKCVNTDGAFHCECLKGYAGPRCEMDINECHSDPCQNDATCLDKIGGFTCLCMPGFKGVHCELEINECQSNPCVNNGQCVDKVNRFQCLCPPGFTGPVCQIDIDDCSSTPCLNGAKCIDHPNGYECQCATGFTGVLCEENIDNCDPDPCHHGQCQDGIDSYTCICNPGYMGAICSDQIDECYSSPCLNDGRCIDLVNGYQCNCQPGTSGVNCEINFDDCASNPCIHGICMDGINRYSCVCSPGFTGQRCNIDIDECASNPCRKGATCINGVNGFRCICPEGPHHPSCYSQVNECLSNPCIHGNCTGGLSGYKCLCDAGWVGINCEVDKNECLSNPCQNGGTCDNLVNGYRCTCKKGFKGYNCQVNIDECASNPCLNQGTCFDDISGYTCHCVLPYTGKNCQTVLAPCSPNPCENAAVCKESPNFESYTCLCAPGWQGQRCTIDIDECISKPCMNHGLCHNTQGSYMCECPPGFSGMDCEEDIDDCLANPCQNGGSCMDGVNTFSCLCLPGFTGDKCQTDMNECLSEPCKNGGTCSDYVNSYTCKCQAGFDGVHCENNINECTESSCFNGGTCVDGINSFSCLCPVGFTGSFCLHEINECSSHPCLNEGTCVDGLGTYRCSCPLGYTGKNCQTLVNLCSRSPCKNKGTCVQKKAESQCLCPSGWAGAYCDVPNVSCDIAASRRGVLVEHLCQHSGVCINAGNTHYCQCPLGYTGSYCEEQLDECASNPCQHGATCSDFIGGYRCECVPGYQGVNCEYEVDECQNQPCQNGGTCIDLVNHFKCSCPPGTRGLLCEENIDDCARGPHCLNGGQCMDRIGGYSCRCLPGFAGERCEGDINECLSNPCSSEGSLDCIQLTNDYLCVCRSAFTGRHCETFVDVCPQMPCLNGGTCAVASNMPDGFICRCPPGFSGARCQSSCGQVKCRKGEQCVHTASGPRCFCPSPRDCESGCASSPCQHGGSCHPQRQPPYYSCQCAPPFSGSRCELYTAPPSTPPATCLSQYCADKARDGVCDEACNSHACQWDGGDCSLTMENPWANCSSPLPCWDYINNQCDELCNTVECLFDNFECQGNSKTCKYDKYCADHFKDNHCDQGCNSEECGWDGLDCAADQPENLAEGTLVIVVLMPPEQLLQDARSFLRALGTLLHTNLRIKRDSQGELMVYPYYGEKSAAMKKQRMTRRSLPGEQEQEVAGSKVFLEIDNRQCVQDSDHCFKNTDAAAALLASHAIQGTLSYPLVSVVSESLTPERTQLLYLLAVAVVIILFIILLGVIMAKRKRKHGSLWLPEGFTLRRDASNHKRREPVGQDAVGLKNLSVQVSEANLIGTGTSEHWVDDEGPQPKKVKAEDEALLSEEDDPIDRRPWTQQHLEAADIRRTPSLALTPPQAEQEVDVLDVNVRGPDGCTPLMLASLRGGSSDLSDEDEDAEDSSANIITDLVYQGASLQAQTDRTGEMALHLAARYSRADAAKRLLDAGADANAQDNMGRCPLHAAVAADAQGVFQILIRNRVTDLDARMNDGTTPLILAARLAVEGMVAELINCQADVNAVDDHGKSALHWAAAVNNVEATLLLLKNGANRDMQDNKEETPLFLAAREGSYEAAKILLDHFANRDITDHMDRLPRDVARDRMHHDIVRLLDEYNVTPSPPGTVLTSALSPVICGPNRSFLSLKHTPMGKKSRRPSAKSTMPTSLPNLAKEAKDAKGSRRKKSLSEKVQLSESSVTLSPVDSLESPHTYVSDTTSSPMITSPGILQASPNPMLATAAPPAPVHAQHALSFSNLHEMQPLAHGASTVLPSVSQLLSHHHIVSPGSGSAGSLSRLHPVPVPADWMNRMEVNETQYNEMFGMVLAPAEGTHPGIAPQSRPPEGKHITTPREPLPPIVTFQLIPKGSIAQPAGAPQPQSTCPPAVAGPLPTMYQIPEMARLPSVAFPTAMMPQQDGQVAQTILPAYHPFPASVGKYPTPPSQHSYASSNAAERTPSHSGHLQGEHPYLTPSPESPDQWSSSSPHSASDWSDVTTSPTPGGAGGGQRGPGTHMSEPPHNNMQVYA
The target of experiment [6] is Pro-neuregulin-1, membrane-bound isoform (Homo sapiens) (UniProt Q02297). The experiment in a line: small molecules binding neuregulin-1 protein – biochemical, small-molecule microarray, fluorescence 635/667, psychiatric disease protein project, primary screen (AID 1075).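 Also: score combines 667 nm spot fluorescence with signal to noise.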 The note with it: NRG1 binding, 635 nm fluorescence, higher = more signal.
Sequence of Pro-neuregulin-1, membrane-bound isoform (Homo sapiens) (Q02297 whole entry, looked up, the tested form may be a part, canonical isoform): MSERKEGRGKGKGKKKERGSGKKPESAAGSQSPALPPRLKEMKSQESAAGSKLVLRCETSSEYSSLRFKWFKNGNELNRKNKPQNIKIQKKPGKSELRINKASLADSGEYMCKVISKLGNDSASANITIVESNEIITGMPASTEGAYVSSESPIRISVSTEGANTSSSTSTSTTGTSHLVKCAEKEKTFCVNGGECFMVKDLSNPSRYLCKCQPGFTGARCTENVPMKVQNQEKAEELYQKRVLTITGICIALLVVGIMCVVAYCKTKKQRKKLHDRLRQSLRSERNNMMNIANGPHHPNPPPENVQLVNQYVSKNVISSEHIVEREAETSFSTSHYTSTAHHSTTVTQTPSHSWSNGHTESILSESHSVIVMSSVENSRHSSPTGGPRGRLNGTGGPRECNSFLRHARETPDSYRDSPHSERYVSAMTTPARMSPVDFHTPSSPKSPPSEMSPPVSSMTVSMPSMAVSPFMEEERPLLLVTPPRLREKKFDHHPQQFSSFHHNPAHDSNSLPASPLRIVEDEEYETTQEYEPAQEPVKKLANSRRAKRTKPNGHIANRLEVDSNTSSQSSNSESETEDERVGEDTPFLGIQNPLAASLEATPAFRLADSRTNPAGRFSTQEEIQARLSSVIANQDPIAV
For experiment [7], the system named is Neuregulin-1 EGF-like domain. As to the kind of experiment: small molecules binding NRG1 EGF domain – biochemical, small-molecule microarray, 635 nm fluorescence, primary screen (AID 1081).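 Also: binding of the protein to compounds printed on small-molecule microarray slides.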 The note with it: higher = more signal.
Experiment [8] in a line: FRG1 expression reporter modulators in myotubes – cell-based, C2C12 myotubes, firefly/Renilla luciferase, luminescence, FRG1 inhibition for FSHD, primary screen (AID 1084). The note with it: FRG1 promoter luciferase, higher = more signal, called active from +8 up or from −8 down.
Experiment [9] is described as follows: small molecules captured by biotinylated probe aFST – biochemical, small-molecule microarray, fluorescence 635/667, stem cell growth factor project, primary screen (AID 1086).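 Also: score merges 667 nm fluorescence with signal-to-noise of each printed compound spot.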 The note with it: higher = more signal.
The nature of experiment [10]: binders of probe aHhip on microarray, primary screen, stem cell growth factor project, biochemical, small-molecule microarray, fluorescence 635/667 (AID 1087).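 Also: score merges spot fluorescence at 667nm with spot signal to noise ratio.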 Particulars: higher = more signal.

From PubChem BioAssay come the findings set out here.

Active and inactive are the calls of the source.

For `COC(=O)[C@@]1(Cc2ccc(F)cc2)[C@H]2c3cc(C(=O)N4CCCC4)n(Cc4cc(C)n(C)n4)c3C[C@H]2CN1C(=O)c1ccccc1`, the composite z-score in experiment [1] was found to be 1.08; in experiment [2] it was 0.276; in experiment [3], 0.188; in [4], 0.741; in [5], 1.63; in experiment [6], 2.3. Besides, the figures for the composite z-score in [7], in experiment [9] and in experiment [10] were 1.19, 0.939 and 0.28, respectively. Further, in experiment [8], the z-score is 0.23 (inactive).

For `COCCOC(=O)N1C(=O)[C@@]2(c3cc(C#CCCO)ccc31)[C@H](c1ccc(OCCO)cc1)N1[C@H](c3ccccc3)[C@H](c3ccccc3)OC(=O)[C@H]1[C@@H]2C(=O)N1CCN(c2ncccn2)CC1`, the composite z-score in experiment [1] is -0.204; in experiment [2], -0.0161; in experiment [3] it was -0.0972; in [4], 0.281; in [5], 1.33; in [6] it was 0.317. For the same compound, the composite z-score in experiment [7] came to 1.23; in [9], 0.658; in experiment [10], 0.0274. In addition, the z-score in experiment [8] was -0.37 (inactive).

As for `C=C(COC)/C(=C/C[C@@H](OC(C)=O)c1ccc(CO)o1)c1cnc2ccccc2c1`, the composite z-score in [1] was -0.258; in experiment [2], 0.434; in experiment [3] it was 0.0472; in experiment [4] it was 1.11; in experiment [5] it was 1.65; in experiment [6], 1.02. Moreover, the composite z-score in experiment [7] worked out at 1.04; in experiment [9], 0.408; in [10], 0.364. The z-score in experiment [8] was 0.527 (inactive).

On to `CCOC(=O)C[C@H]1[C@H](OC(=O)Cc2ccc3c(c2)OCO3)[C@@H](NC(=O)c2ccc(-c3ccccc3)cc2)c2cc(OCCCO)ccc2N1C(=O)c1ccc2ccccc2n1`, for which the composite z-score is -0.472 in experiment [1]; 0.783 in experiment [2]; -0.131 in [3]; 0.228 in experiment [4]; 0.399 in [5]; 0.281 in [6]. The composite z-score in experiment [7] was 0.167; in [9], 0.0972; in experiment [10], -0.236. Further, the z-score in experiment [8] was -4.52 (inactive).

For `C=CCNC(=O)[C@H]1[C@@H]2C(=O)O[C@@H](c3ccccc3)[C@@H](c3ccccc3)N2[C@@H](c2ccc(OCCO)cc2)[C@]12C(=O)Nc1ccc(C#CC3=CCCCC3)cc12`, the composite z-score is -0.299 in experiment [1]; 0.218 in experiment [2]; 0.0703 in experiment [3]; 0.498 in experiment [4]; 1.05 in experiment [5]; 0.688 in experiment [6]. For the same compound, the composite z-score in experiment [7] is 1.29; in [9] it was 0.233; in [10] it was -0.216. Besides, in experiment [8], the z-score is -0.254 (inactive).

For `CCCC[C@@H]1C[C@H]1[C@@H](NC(=O)c1ccco1)c1ccc(Cl)cc1`, the composite z-score came to 0.159 in experiment [1]; 0.308 in experiment [2]; 0.0296 in experiment [3]; 0.0982 in experiment [4]; 1.22 in [5]; 1.01 in experiment [6]. Further, the values for the composite z-score in [7], in experiment [9] and in [10] were 1.05, 0.829 and 0.0274, respectively. Moreover, the z-score in [8] is -1.51 (inactive).

Regarding `COC(=O)c1c(CC[C@@H](CO)NC(=O)N[C@@H](C)Cn2cc(C3(O)CCCCC3)nn2)oc(C(C)=O)c1C(=O)OC`, the composite z-score was -0.548 in [1]; 1.14 in experiment [2]; -0.0512 in [3]; 1.01 in experiment [4]; 1.25 in [5]; 0.518 in experiment [6]. Moreover, the composite z-score in [7] is 1.3; in experiment [9], 0.817; in [10], -0.184. In addition, the z-score in [8] was 1.2 (inactive).

`Cc1ccc(S[C@]2(C(=O)NCCN3CCOCC3)CC(=O)N(Cc3ccccc3Cl)[C@@H]2c2ccc(CO)cc2)cc1`: the composite z-score in experiment [1] was 0.268; in experiment [2] it was -0.159; in experiment [3], -0.0083; in [4], 0.701; in experiment [5] it was -0.32; in experiment [6] it was 0.956. Moreover, the results for the composite z-score in experiment [7], in experiment [9] and in [10] were 1.15, -0.0909 and -0.0994, respectively. In addition, in [8], the z-score is -0.0709 (inactive).

For `C[N+](C)(C)CCCCNC(=O)[C@H]1C[C@H]2C(=O)N[C@@H](Cc3ccccc3)C(=O)N2[C@H]1c1ccc(O)cc1`, the composite z-score in [1] was 0.288; in experiment [2], 0.504; in experiment [3], -0.074; in experiment [4] it was 0.0806; in [5] it was -0.601; in experiment [6], -0.158. The composite z-score in [7] is 1.22; in experiment [9], -0.0662; in experiment [10], -0.0645. For the same compound, the z-score in [8] is 0.605 (inactive).

Regarding `COc1ccc(COC2OC[C@]3(C)[C@H]4C5=C(CN3C(=O)OC(C)(C)C)[C@H](C)C(CO)C(CO)C5CC[C@@H]24)cc1` (stereo not given in full), the composite z-score in experiment [1] is 0.262; in experiment [2] it was 1.27; in [3] it was -0.0832; in [4], 0.424; in experiment [5], 1.65; in experiment [6] it was 1.02. Also, the results for the composite z-score in experiment [7], in [9] and in experiment [10] were 0.982, 1.98 and -0.069, respectively. Also, the z-score in experiment [8] was 2.67 (inactive).

For the compound `CC(C)(C)OC(=O)CC[C@]1(C(=O)O)N=C(c2ccc(OCCCO)cc2)O[C@H]1c1ccccc1N=[N+]=[N-]`, the composite z-score was determined as 1.1 in experiment [1]; 0.236 in experiment [2]; 0.441 in [3]; 0.448 in [4]; 0.984 in [5]; 1.35 in [6]. Further, the composite z-score stood at 1.14 in [7], 2.04 in experiment [9] and 1.24 in experiment [10]. Also, the z-score in experiment [8] is 5.5 (inactive).

Consider `CCOc1cc(C(O)C2C=CC3C(=O)N(c4ccccc4)C(=O)C3N2Nc2ccccc2)ccc1O` (stereo not given), for which the composite z-score in experiment [1] was 0.259; in [2], 0.107; in [3], 0.252; in experiment [4] it was 1.03; in experiment [5], 0.66; in experiment [6], 1.8. Also, the composite z-score is 1.2 in experiment [7], 0.771 in experiment [9] and -0.189 in [10]. In addition, the z-score in [8] was 0.893 (inactive).

Regarding `COc1ccc(C(=O)Nc2ccc(CN3C(=O)[C@@]4(O[C@@H](CCn5cc([C@H](O)c6ccccc6)nn5)[C@H]([Si](C)(C)c5ccc(OC)cc5)[C@H]4C)c4ccccc43)cc2)cc1`, the composite z-score in experiment [1] was -0.197; in experiment [2] it was 0.315; in experiment [3], 0.484; in [4], -0.164; in [5] it was -0.244; in experiment [6], 0.258. Besides, the composite z-score in experiment [7] was 1.05; in experiment [9], 0.217; in [10] it was -0.0391. Also, the z-score in experiment [8] is -2.48 (inactive).

As for `COc1ccc(C(=O)Nc2ccc(CN3C(=O)[C@@]4(O[C@@H](CCO)[C@H]([Si](C)(C)c5ccc(OC)cc5)[C@H]4C)c4ccccc43)cc2)cc1`, the composite z-score in experiment [1] was -0.0338; in [2], 0.623; in experiment [3] it was -0.113; in experiment [4], 0.187; in experiment [5], 0.912; in experiment [6] it was 1.22. Also, the figures for the composite z-score in experiment [7], in experiment [9] and in experiment [10] were 1.1, 0.25 and -0.0645, respectively. Besides, the z-score in [8] was -3.12 (inactive).

Regarding `CC(C)c1ccc(NN2C(C(O)C(c3ccccc3)c3ccccc3)C=CC3C(=O)N(c4ccccc4)C(=O)C32)cc1` (stereo not given), the composite z-score in experiment [1] is -0.304; in experiment [2] it was -0.612; in experiment [3] it was 0.116; in [4], 0.903; in [5], 1.53; in experiment [6], 1.63. Also, the composite z-score in experiment [7] amounted to 1.26; in experiment [9], 1.25; in experiment [10] it was 0.452. In addition, the z-score in [8] is 0.358 (inactive).

Regarding `CCCCN1CC=CC23O[C@@H]4C=CCOC(=O)[C@@H]4[C@H]2C(=O)N(CCCCCO)[C@@H]3C1=O` (stereo not given in full), the composite z-score in experiment [1] is 0.219; in experiment [2], -0.726; in experiment [3], -0.187; in experiment [4], -0.32; in experiment [5] it was -0.661; in [6], 0.967. Besides, the figures for the composite z-score in [7], in [9] and in experiment [10] were 1.34, -0.603 and -0.21, respectively. Also, in [8], the z-score was -0.333 (inactive).

In the case of `O=C1C2C=CC(C(O)C3CCCCC3)N(Nc3ccc([N+](=O)[O-])cc3)C2C(=O)N1c1ccccc1` (stereo not given), the composite z-score is 0.274 in experiment [1]; 0.167 in experiment [2]; 0.0333 in experiment [3]; 0.239 in experiment [4]; -0.795 in experiment [5]; 1.33 in experiment [6]. The composite z-score in [7] is 1.18; in experiment [9], -0.688; in [10], -0.236. In addition, the z-score in [8] is -1.48 (inactive).
